Measured values taken from the supplement of paper PMC6522484.
± gives the standard deviation of the averaged measurements.

Assays:
DLD1 [1] = assay: cell viability (CellTiter-Glo) relative to plate median (fraction of plate median); higher = more viable cells; conditions: 5 µM; treatment time 24 h; reporter: 7TFP
In short: (§1)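 On parallel plates, a Tecan F500 reader recorded either firefly luciferase or CellTiterGlo luminescence. The plates held colorectal cancer cells stably transduced with lentiviral TCF/Wnt firefly luciferase reporters (7TFP or TCF4/Wnt), seeded in 384-well format and treated 24 h later with library compounds at a final 5 µM for 24 h. Per-well signals were normalised to the plate median (webcellHTS2, additive, no log transformation), and two independent replicates were averaged.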

HCT116 = assay: as above; conditions: 5 µM; treatment time 24 h; reporter: TCF4/Wnt
In short: as §1

SW480 [2] = assay: as above; conditions: 5 µM; treatment time 24 h; reporter: 7TFP
In short: as §1

DLD1 [3] = assay: TCF/Wnt firefly luciferase reporter signal relative to plate median (fraction of plate median); higher = higher Wnt reporter signal; conditions: 5 µM; treatment time 24 h; reporter: 7TFP
In short: as §1

SW480 [4] = assay: as above; conditions: 5 µM; treatment time 24 h; reporter: 7TFP
In short: as §1

Row | Compound | cell viability (DLD1 [1]) | cell viability (HCT116) | cell viability (SW480 [2]) | TCF/Wnt firefly luciferase reporter signal (DLD1 [3]) | TCF/Wnt firefly luciferase reporter signal (SW480 [4])
1 | CCCC(=O)Nc1ccc(OCC(O)CNC(C)C)c(C(C)=O)c1 (stereo not given) | 0.942 ± 0.11 | 0.966 ± 0.019 | 0.876 ± 0.1 | 0.957 ± 0.12 | 1.01 ± 0.035
2 | CN(Cc1cnc2nc(N)nc(N)c2n1)c1ccc(C(=O)N[C@@H](CCC(=O)O)C(=O)O)cc1 | 0.475 ± 0.1 | 1.055 ± 0.0071 | 1.1 | 0.739 ± 0.3 | 1.07 ± 0.064
3 | Cc1cc(O)c(C=O)c(O)c1C(=O)O | 0.939 ± 0.14 | 0.939 ± 0.064 | 0.957 ± 0.035 | 1.09 ± 0.14 | 0.9475 ± 0.0035
4 | CC(C)=CCc1c2c(c3occ(-c4ccc(O)c(O)c4)c(=O)c3c1O)C=CC(C)(C)O2 | 0.997 ± 0.033 | 1.04 ± 0.067 | 1.03 ± 0.028 | 0.996 ± 0.077 | 1.02 ± 0.021
5 | O=C1NC(Cc2ccc(O)cc2)C(=O)N2CCCC12 (stereo not given) [cyclo(prolyltyrosyl)] | 0.9655 ± 0.0021 | 0.95 ± 0.023 | 1.025 ± 0.0071 | 0.998 ± 0.2 | 0.887 ± 0.05
6 | CC(C(=O)O)c1ccc(-c2ccccc2)c(F)c1 (stereo not given) | 1.09 ± 0.11 | 1.11 ± 0.078 | 1.04 | 1.07 ± 0.014 | 1.02 ± 0.035
7 | COc1cc(N)c(Cl)cc1C(=O)NC1CCN(Cc2ccccc2)CC1 | 0.971 ± 0.026 | 0.883 ± 0.041 | 0.975 ± 0.0071 | 0.8815 ± 0.0021 | 0.998 ± 0.017
8 | CC(=O)C12OC(C)(c3ccccc3)OC1CC1C3CCC4=CC(=O)CCC4(C)C3CCC12C (stereo not given) | 0.963 ± 0.039 | 0.987 ± 0.033 | 0.976 ± 0.035 | 0.977 ± 0.061 | 0.939 ± 0.067
9 | CCN(CC)CCOc1ccc(C(=C(Cl)c2ccccc2)c2ccccc2)cc1 | 0.983 ± 0.019 | 0.971 ± 0.041 | 0.939 ± 0.073 | 0.914 ± 0.028 | 1.01 ± 0.27
10 | CCCCC1=NC2(CCCC2)C(=O)N1Cc1ccc(-c2ccccc2-c2nnn[nH]2)cc1 | 0.897 ± 0.099 | 0.939 ± 0.016 | 1 ± 0.083 | 1.01 ± 0.048 | 0.811 ± 0.22
11 | Nc1ccc(S(=O)(=O)c2ccc(N)cc2)cc1 | 1.08 ± 0.057 | 0.956 ± 0.063 | 1.02 | 0.94 ± 0.054 | 0.922 ± 0.059
12 | CC(=O)OCC(=O)[C@@]1(O)CC[C@H]2[C@@H]3CCC4=CC(=O)CC[C@]4(C)[C@@]3(F)[C@@H](O)C[C@@]21C | 0.975 ± 0.027 | 1.07 ± 0.085 | 0.995 ± 0.022 | 1.06 | 1.07 ± 0.11
13 | OCCOCCN1CCN(C2=Nc3ccccc3Sc3ccccc32)CC1 | 1.05 ± 0.094 | 1 ± 0.15 | 0.991 ± 0.013 | 1.03 ± 0.028 | 1.08 ± 0.014
14 | COc1cc(OC)c2c(=O)c(-c3ccccc3)coc2c1 | 0.989 ± 0.0028 | 1.04 ± 0.12 | 1.025 ± 0.0071 | 1.09 ± 0.064 | 1.1 ± 0.05
15 | C[C@H]1O[C@H](O[C@H]2[C@H](O)[C@@H](O)[C@@H](O[C@H]3[C@H](O)[C@@H](O)C(O)O[C@@H]3CO)O[C@@H]2CO)[C@H](O)[C@@H](O)[C@@H]1N[C@H]1C=C(CO)[C@@H](O)[C@H](O)[C@H]1O (stereo not given in full) | 1.01 ± 0.034 | 0.96 ± 0.057 | 0.988 ± 0.012 | 1.06 | 1.02 ± 0.014
16 | CC1CCC(NC(=O)N(CCCl)N=O)CC1 (stereo not given) | 1.01 ± 0.059 | 1.02 ± 0.071 | 1.015 ± 0.0071 | 1.08 ± 0.035 | 1.16 ± 0.028
17 | CO[C@H]1/C=C/O[C@@]2(C)Oc3c(C)c(O)c4c(O)c(c5c(nc6cc(C)ccn65)c4c3C2=O)NC(=O)/C(C)=C\C=C\[C@H](C)[C@H](O)[C@@H](C)[C@@H](O)[C@@H](C)[C@H](OC(C)=O)[C@@H]1C | 1.05 ± 0.093 | 1.1 ± 0.035 | 1.04 ± 0.042 | 1.05 ± 0.15 | 1.11 ± 0.071
18 | C[C@H]1[C@H](C)CC[C@]2(C(=O)O)CC[C@]3(C)C(=CC[C@@H]4[C@@]5(C)C[C@@H](O)[C@H](O)[C@@](C)(CO)[C@@H]5CC[C@]43C)[C@H]12 | 1.04 ± 0.072 | 1.1 ± 0.15 | 1.1 ± 0.021 | 0.974 ± 0.093 | 1.05 ± 0.035
19 | COC1=C(OC)C(=O)C(C/C=C(\C)CC/C=C(\C)CC/C=C(\C)CC/C=C(/C)CC/C=C(\C)CC/C=C(\C)CC/C=C(\C)CC/C=C(\C)CC/C=C(\C)CCC=C(C)C)=C(C)C1=O | 1.02 ± 0.035 | 0.993 ± 0.067 | 1.115 ± 0.0071 | 0.98 ± 0.057 | 0.923 ± 0.15
20 | O=C(O)C1=C(CSc2nnnn2CS(=O)(=O)O)CS[C@@H]2[C@H](NC(=O)[C@H](O)c3ccccc3)C(=O)N12 | 0.951 ± 0.025 | 1.05 ± 0.071 | 0.973 ± 0.052 | 0.915 ± 0.023 | 0.968 ± 0.04
21 | C#CCCCCCCCCCCCC(O)CC(O)CO.C=CCCCCCCCCCCCC(O)CC(O)CO (stereo not given) | 1.015 ± 0.0071 | 0.974 ± 0.0099 | 1.01 ± 0.051 | 1.05 ± 0.18 | 0.974 ± 0.11
22 | CN(C)CCCN1c2ccccc2CCc2ccc(Cl)cc21 | 1.04 | 0.984 ± 0.051 | 1.06 ± 0.021 | 1.06 ± 0.1 | 1.01 ± 0.055
23 | NCCCC(=O)O [gamma-AMINOBUTYRIC ACID] | 1.02 ± 0.046 | 1.02 ± 0.11 | 1.04 ± 0.05 | 1.06 ± 0.093 | 0.89 ± 0.24
24 | O=C(O)[C@]1(O)C[C@@H](O)[C@@H](O)[C@H](O)C1 | 0.982 ± 0.04 | 1.05 ± 0.16 | 0.934 ± 0.033 | 1.08 ± 0.16 | 0.923 ± 0.17
25 | CC(C)[C@H](N)C(=O)OCCOCn1cnc2c(=O)nc(N)[nH]c21 | 1.01 ± 0.028 | 0.879 ± 0.12 | 0.938 ± 0.0071 | 0.969 ± 0.16 | 0.876 ± 0.11
26 | COc1cc2c3cc1Oc1cc(ccc1O)C[C@@H]1c4c(cc(OC)c(O)c4Oc4ccc(cc4)C[C@@H]3N(C)CC2)CC[N+]1(C)C | 0.992 ± 0.012 | 1.01 ± 0.1 | 1.01 ± 0.045 | 0.977 ± 0.089 | 1.07 ± 0.05
27 | CCc1cc(C(N)=S)ccn1 | 0.964 ± 0.035 | 1.02 ± 0.028 | 0.987 ± 0.0071 | 1.07 ± 0.078 | 1.09 ± 0.028
28 | C=CC(C)(O)CCC1C(=C)CC(OC(C)=O)C2C(C)(C)CCCC12C (stereo not given) | 0.929 ± 0.03 | 0.908 ± 0.041 | 0.971 ± 0.033 | 0.798 ± 0.013 | 0.87 ± 0.17
